GLS inhibitor: glutaminase GLS (human) inhibition; O94925; GLS enzymatic activity, qHTS titration; Potency, µM (highest dose often 45.5 µM), inactives show at the highest dose activity change, negative = inhibition, hits mostly inhibitors; actives 0.21% (n = 410,000); AID 624170; also: % is scaled to controls: 0 for no effect and ±100 for the full control effect
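Read-out is an Amplex red fluorescence increase coupled through glutamate oxidase and HRP, measured before and after 30 min room-temperature incubation. hKGA is in 45 mM KH2PO4 (pH 8.2) with 0.02% Tween-20; glutamine added as 1mM solution.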
G9a block: blocks human histone lysine methyltransferase G9a; AID 504332; Q96KQ7; G9a H3K9 monomethylation, AlphaScreen, 2 h; actives 8.8% (n = 350,000); Potency, µM (titrated, usually from 102 µM), inactives show at the top dose activity, negative = inhibition, hits mostly inhibitors; also: % is scaled to controls: 0 for no effect and ±100 for the full control effect; nearly all actives have a fitted effect of over 75% in size
Target sequence (Q96KQ7 913-1193 limits assumed): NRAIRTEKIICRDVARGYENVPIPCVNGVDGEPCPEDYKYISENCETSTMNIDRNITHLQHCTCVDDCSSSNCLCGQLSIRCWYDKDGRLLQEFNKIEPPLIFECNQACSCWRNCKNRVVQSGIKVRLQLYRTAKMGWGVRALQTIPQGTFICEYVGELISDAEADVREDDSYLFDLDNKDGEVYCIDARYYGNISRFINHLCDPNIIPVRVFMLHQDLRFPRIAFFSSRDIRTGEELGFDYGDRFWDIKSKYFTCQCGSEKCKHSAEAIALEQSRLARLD
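G9a (20 nM) was preincubated 15 min with compound, then reacted 2 h at room temperature with 500 nM biotin-H3K9 peptide and 20 µM SAM. Monomethyl-H3K9 detected by AlphaScreen using anti-H3K9me1 antibody.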
JMJD2A Tudor: inhibitors of human JMJD2A Tudor domain; O75164; AlphaScreen JMJD2A-Tudor / H3K4me3 peptide binding; Potency, µM (highest dose often 114 µM), for the others: at the highest dose activity change, negative = inhibition, most hits filed as inhibitors; actives 4.4% (n = 390,000); AID 504339; also: % is scaled to controls: 0 for no effect and ±100 for the full control effect; nearly all actives have a fitted effect of over 50% in size
HP1b chromo inh: HP1-beta chromodomain-methylated histone interaction inhibition; P83916; AlphaScreen HP1-beta / biotin-H3K9me3 peptide binding; Potency, µM (highest dose often 114 µM), for the others: at the highest dose activity change, negative = inhibition, actives largely listed as inhibitors; actives 0.56% (n = 390,000); also: nearly all actives have a fitted effect of over 70% in size
Target sequence (P83916 whole entry, looked up): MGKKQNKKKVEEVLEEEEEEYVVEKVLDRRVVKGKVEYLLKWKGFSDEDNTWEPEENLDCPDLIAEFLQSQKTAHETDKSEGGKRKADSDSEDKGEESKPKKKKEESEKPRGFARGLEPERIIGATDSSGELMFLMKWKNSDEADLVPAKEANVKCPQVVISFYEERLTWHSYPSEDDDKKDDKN
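Compound inhibition of the preformed complex between 50 nM HP1-beta and 50 nM biotinylated H3K9me3 peptide was read by AlphaScreen. Buffer was PBS pH 7.4 with 0.01% Tween-20. Incubations ran 30 min at room temperature, with 10 ug/mL donor/acceptor beads.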
BAZ2B inh: inhibitors of human BAZ2B bromodomain; Q9UIF8; Potency, µM (series often up to 114 µM), inactives show at the highest dose activity change, negative = inhibition, hits mostly inhibitors; actives 4.4% (n = 360,000); AID 504333; AlphaScreen BAZ2B-H3K14Ac peptide displacement; also: % is scaled to controls: 0 for no effect and ±100 for the full control effect; nearly all actives have a fitted effect of over 60% in size
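BAZ2B 50 nM plus b-H3(5-23)K14Ac 50 nM, PBS pH 7.4/0.01% Tween-20, 30 min RT; compound added (max 110 uM), 30 min RT; streptavidin donor/Ni-chelate acceptor beads 10 ug/mL final, 20 min dark; AlphaScreen read.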
* hit, by the source's call; ! = repeats disagree; [ ] = remark or other dose. Most compounds without a hit are left out; they make up all but 10% or so of the library. Calls follow the shape of the dose curve; as a rule, active = well fitted curve in the direction sought with a large enough effect; inconclusive = small, poorly fitted or top-dose-only effect, or another doubt; inactive = no such curve, though single readings can be large; an effect the other way counts as inactive or inconclusive. Potency is read from the fitted curve at half-maximal effect.

For O=C(CSc1nc2cc(S(=O)(=O)N3CCOCC3)ccc2o1)NC1CCCc2ccccc21 (stereo not given) the results were GLS inhibitor 87.6%, G9a block inconclusive, JMJD2A Tudor 50.1µM*, HP1b chromo inh -36.0% and BAZ2B inh -4.5%.
O=C1/C(=C\c2ccc(O)c(O)c2)SC(=S)N1Cc1ccccc1 was read as GLS inhibitor 27.8%, G9a block 3.98µM*, JMJD2A Tudor 2.24µM*, HP1b chromo inh 10µM* and BAZ2B inh 8.91µM*.
COc1ccc2c(c1)Cc1sc(NC(=O)c3cccc(C)c3)nc1-2 was read as GLS inhibitor 9.4%, G9a block inconclusive, JMJD2A Tudor inconclusive, HP1b chromo inh 3.2% and BAZ2B inh inconclusive.
O=C1c2sccc2-c2cccc3cccc1c23 was read as GLS inhibitor 9.9%.
For O=Cc1cn[nH]c1-c1cccc([N+](=O)[O-])c1 the results were GLS inhibitor -0.8%, G9a block -33.9%, JMJD2A Tudor -13.9%, HP1b chromo inh 18.3% and BAZ2B inh 1.3%.
`O=C(COC(=O)COc1ccccc1)Nc1ncc([N+](=O)[O-])s1` gave GLS inhibitor 3.6%, G9a block inconclusive, JMJD2A Tudor 79.4µM*, HP1b chromo inh -28.7% and BAZ2B inh -36.5%.
`O=C(/C=N/O)NCCCN1CCOCC1` gave GLS inhibitor 14.0%, G9a block -48.0%[59 µM], JMJD2A Tudor -7.9%, HP1b chromo inh 28.2% and BAZ2B inh -28.3%.
For CC(=O)Nc1ccc(N=C(C2=C(O)c3ccccc3C2=O)c2ccccc2)cc1 the results were GLS inhibitor 6.1%, G9a block 39.8µM*, JMJD2A Tudor 56.2µM*, HP1b chromo inh inconclusive and BAZ2B inh 39.8µM*.
`COc1ccc(CNC(=O)COC(=O)C2CC2C)cc1OC` (stereo not given) gave GLS inhibitor -8.3%, G9a block 14.1µM*, JMJD2A Tudor -7.6%, HP1b chromo inh 22.8% and BAZ2B inh 7.9%.
For O=C(NNS(=O)(=O)c1ccccc1)c1cc2cc3ccccc3nc2s1 the results were GLS inhibitor 1.5%, G9a block 9.1%[59 µM], JMJD2A Tudor inconclusive, HP1b chromo inh 7.4% and BAZ2B inh inconclusive.
COc1ccc(N2Cc3ccccc3C2=NC(=O)c2ccc(C)cc2)cc1OC was read as GLS inhibitor -16.1%, G9a block 44.7µM*, JMJD2A Tudor inconclusive, HP1b chromo inh 12.1% and BAZ2B inh -37.9%.
C=CCSC(=C(C#N)C#N)c1cc2c([nH]1)CCCC2 was read as GLS inhibitor 5.5%, G9a block -47.9%[12.7 µM], JMJD2A Tudor 50.1µM*, HP1b chromo inh inconclusive and BAZ2B inh 50.1µM*.
`COCCCN=C(c1ccco1)n1c(=S)nc(-c2ccco2)n(CCCOC)c1=S` gave GLS inhibitor 10.9%, G9a block 7.94µM*, JMJD2A Tudor 56.2µM*, HP1b chromo inh 22.4µM* and BAZ2B inh inconclusive.
O=c1[nH]n(-c2ccccc2)c(=O)c(Cl)c1Cl was read as GLS inhibitor 2.7%, G9a block 36.3%[59 µM], JMJD2A Tudor -11.5%, HP1b chromo inh 42.2% and BAZ2B inh -27.6%.
O=C(Nc1ccccc1C(=O)N1CCN(c2ccccc2)CC1)c1ccco1 was read as GLS inhibitor 29.5%, G9a block -44.6%[12.7 µM], JMJD2A Tudor -17.6%[57.1 µM], HP1b chromo inh 34.3% and BAZ2B inh -8.4%.
For COc1ccc(Oc2ncc3nc(-c4ccc(OC)cc4)c(=O)n(CCC#N)c3n2)cc1 the results were G9a block -3.1%[12.7 µM].
CCCn1nnnc1NC(=O)c1cc(Cl)ccc1Cl was read as GLS inhibitor -4.2%, G9a block 8.91µM*, JMJD2A Tudor 39.8µM*, HP1b chromo inh 12.5% and BAZ2B inh 56.2µM*.
`Cc1cc(C)c(S(=O)(=O)N2CCCOC2CNC(=O)C(=O)NCCCn2ccnc2)c(C)c1` (stereo not given) gave GLS inhibitor -2.5%, G9a block 5.4%[59 µM], JMJD2A Tudor 0.7%, HP1b chromo inh 19.6% and BAZ2B inh inconclusive.
Screening COc1ccc(C(=O)Nc2ccc(N3CCOCC3)cc2)cc1OC returned GLS inhibitor 13.8%, G9a block 3.8%[59 µM], JMJD2A Tudor -9.8%, HP1b chromo inh 8.5% and BAZ2B inh 7.1%.
`COC(=O)c1sc(N2C(=O)C(=O)/C(=C(/O)c3ccc(C)cc3)C2c2ccco2)nc1C` (stereo not given) gave GLS inhibitor -22.3%, G9a block inconclusive, JMJD2A Tudor 63.1µM*, HP1b chromo inh -14.8% and BAZ2B inh -30.7%.
Screening CCCN1C(=O)/C(=C2/C=Cc3ccccc3N2CC)SC1=S returned GLS inhibitor 3.7%, G9a block 3.16µM*, JMJD2A Tudor 5.62µM*, HP1b chromo inh 3.16µM* and BAZ2B inh 2.82µM*.
Screening CC(C)(C)c1ccc(OCCCCCCN2CCNCC2)cc1 returned GLS inhibitor 0.0%, JMJD2A Tudor -24.1% and HP1b chromo inh -9.9%.
NC(=O)c1ccc(NC(=O)COC(=O)/C=C/c2ccc(Br)o2)cc1 was read as GLS inhibitor inconclusive, JMJD2A Tudor 20µM* and HP1b chromo inh inconclusive.
O=C(NNc1ccc(Cl)cc1)C1CCC1 was read as GLS inhibitor inconclusive, G9a block 17.8µM*, JMJD2A Tudor -19.1%, HP1b chromo inh 52.7% and BAZ2B inh -2.5%.
`C#CCOCCOCCOCCNc1nc(N2CCN(C(=O)[C@H](CCC(=O)O)n3cc(C(N)Cc4ccc(O)cc4)nn3)CC2)nc(N2CCN(C(=O)[C@H](CCCCN)n3cc(C(N)[C@H](C)CC)nn3)CC2)n1` (stereo not given in full) gave G9a block 14.7%[12.7 µM] and BAZ2B inh 79.4µM*.
For COc1cccc(-c2nc(SCC(=O)NC3CCCC3)c(-c3ccc(C)cc3)[nH]2)c1 the results were GLS inhibitor 5.2%, G9a block -5.1%[59 µM], JMJD2A Tudor inconclusive, HP1b chromo inh 3.9% and BAZ2B inh -4.8%.
